In PubChem BioAssay (EPA / NIEHS):
Results filed as inconclusive are left out. Active and inactive are the calls of the source. The calls were made as follows, unless noted: active = hit-call score of the fitted dose curve at least 0.9, where 1 is the maximum; inconclusive = response in the unintended direction; inactive = score below 0.9.

Tests used:
[1] = target: human Peroxisome Proliferator-activated Receptor delta (PPARd), PPARD (gene 5467) (UniProt Q03181); experiment: ATG_PPARd_TRANS: Attagene TRANS-FACTORIAL HepG2 Assay for human Peroxisome Proliferator-activated Receptor delta (PPARd) (AID 2283002)
human Peroxisome Proliferator-activated Receptor delta (PPARd), PPARD (gene 5467), sequence (Q03181 whole entry, looked up, the tested form may be a part): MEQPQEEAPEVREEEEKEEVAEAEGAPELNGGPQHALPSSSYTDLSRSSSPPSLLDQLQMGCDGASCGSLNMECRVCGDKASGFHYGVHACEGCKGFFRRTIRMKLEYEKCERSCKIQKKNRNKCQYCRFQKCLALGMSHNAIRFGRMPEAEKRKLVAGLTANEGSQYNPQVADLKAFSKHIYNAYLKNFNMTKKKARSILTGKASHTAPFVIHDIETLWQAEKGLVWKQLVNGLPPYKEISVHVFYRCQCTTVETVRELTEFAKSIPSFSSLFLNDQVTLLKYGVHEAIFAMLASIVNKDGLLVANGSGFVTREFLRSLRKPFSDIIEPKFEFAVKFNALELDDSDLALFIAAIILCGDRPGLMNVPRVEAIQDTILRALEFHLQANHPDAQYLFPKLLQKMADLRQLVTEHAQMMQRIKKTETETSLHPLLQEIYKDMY
Method in brief: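 HepG2 cells transiently transfected with GAL4-UAS multiplexed reporter units driven by exogenous chimeric NR-GAL4 proteins; 24 h compound exposure. Reporter mRNA measured by RT-PCR, 6-FAM primer extension, HpaI digestion and capillary electrophoresis; gain of signal fitted relative to DMSO.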

[2] = target: Peroxisome proliferator-activated receptor gamma (Homo sapiens) (UniProt P37231); experiment: ATG_PPARg_TRANS: Attagene TRANS-FACTORIAL HepG2 Assay for human Peroxisome Proliferator-activated Receptor-gamma (PPARg) (AID 2283007)
Peroxisome proliferator-activated receptor gamma (Homo sapiens), sequence (P37231 whole entry, looked up): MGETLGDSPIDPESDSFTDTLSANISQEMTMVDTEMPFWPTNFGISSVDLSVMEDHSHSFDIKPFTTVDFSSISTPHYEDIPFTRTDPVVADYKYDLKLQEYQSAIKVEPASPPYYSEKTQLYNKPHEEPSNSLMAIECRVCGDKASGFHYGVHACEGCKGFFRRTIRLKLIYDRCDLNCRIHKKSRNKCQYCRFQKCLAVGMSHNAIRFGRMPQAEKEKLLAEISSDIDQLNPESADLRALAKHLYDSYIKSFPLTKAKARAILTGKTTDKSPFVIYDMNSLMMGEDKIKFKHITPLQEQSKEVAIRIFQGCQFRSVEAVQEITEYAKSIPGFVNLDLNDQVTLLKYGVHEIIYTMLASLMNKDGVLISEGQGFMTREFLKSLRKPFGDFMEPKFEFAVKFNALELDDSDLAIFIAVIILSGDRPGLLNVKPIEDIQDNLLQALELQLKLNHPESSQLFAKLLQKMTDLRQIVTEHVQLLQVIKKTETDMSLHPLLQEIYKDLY
Method in brief: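 Human hepatoma HepG2, transient MRTU transfection, 24 h treatment. mRNA reporter signal by RT-PCR plus capillary electrophoresis, fluorescence detection; fitted for increase over DMSO negative control.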

[3] = target: Nuclear receptor subfamily 1 group I member 2 (Homo sapiens) (UniProt O75469); experiment: ATG_PXR_TRANS: Attagene TRANS-FACTORIAL HepG2 Assay for human Pregnane X Receptor (PXR) (AID 2283008)
Nuclear receptor subfamily 1 group I member 2 (Homo sapiens), sequence (O75469 whole entry, looked up, the tested form may be a part): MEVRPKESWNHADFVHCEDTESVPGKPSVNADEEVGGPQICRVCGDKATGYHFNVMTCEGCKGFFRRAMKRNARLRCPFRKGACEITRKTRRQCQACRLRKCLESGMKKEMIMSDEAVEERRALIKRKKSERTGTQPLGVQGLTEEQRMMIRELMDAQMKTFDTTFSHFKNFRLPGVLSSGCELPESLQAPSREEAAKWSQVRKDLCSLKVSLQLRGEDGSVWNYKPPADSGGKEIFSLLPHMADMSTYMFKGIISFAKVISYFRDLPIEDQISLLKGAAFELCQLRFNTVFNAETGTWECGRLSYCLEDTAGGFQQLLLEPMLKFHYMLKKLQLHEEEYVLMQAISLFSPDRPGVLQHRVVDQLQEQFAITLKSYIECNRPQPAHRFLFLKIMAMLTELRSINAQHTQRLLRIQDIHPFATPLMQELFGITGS
Method in brief: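 Read-out is fluorescence of labelled reporter cDNA fragments separated by capillary electrophoresis after RT-PCR and HpaI digestion. Source: HepG2 cells carrying PXR-GAL4/UAS reporter constructs, treated 24 h; activity fitted upward relative to DMSO.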

[4] = target: sheep Cyclooxygenase-1 (Cox1), PTGS1 (gene 443551) (UniProt P05979); experiment: NVS_ENZ_oCOX1: NovaScreen (NVS) Enzymatic Assay for sheep Cyclooxygenase-1 (Cox1) (AID 2283239);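 also: actives reduce cyclooxygenase activity so potencies are for inhibitors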
sheep Cyclooxygenase-1 (Cox1), PTGS1 (gene 443551), sequence (P05979 whole entry, looked up): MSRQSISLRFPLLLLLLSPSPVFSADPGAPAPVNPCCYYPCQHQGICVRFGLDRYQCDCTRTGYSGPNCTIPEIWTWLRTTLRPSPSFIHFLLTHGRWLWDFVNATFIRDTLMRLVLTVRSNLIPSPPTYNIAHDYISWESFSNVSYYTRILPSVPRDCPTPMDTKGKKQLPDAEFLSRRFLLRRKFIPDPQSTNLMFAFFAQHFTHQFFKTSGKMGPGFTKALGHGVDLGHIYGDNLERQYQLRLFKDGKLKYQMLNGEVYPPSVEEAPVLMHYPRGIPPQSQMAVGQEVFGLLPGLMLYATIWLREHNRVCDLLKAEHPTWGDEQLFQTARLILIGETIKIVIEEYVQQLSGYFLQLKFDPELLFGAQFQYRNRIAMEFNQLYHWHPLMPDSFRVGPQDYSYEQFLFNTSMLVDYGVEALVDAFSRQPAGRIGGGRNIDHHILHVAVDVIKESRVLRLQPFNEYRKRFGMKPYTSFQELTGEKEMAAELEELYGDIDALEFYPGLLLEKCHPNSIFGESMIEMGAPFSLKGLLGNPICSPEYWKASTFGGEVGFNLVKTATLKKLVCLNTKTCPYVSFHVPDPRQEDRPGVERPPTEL
Method in brief: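 Absorbance read-out of cyclooxygenase activity in a cell-free preparation from sheep seminal vesicles, taken 0.66 hour after dosing. Initial testing was in duplicate at 25 uM, and confirmatory testing was run in concentration series.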

[5] = CCTE_Harrill_HTTr_Viability_MCF7: CCTE's 6-hour Cell Viability Assessment for the High-Throughput Transcriptomics (HTTr) Platform, in MCF-7 cells cultured in DMEM + 10% fetal bovine serum, Harrill Lab (AID 2284010; active = hit-call score of the fitted dose curve at least 0.9, where 1 is the maximum; inactive = score below 0.9)
Method in brief: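 Membrane integrity was scored by high-content imaging of propidium iodide dye exclusion after a 6 h exposure across an eight-point dilution series. Data were fitted bidirectionally relative to DMSO as negative control and baseline.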

[6] = target: human AMP-activated Protein Kinase, alpha 1 (AMPKa1), PRKAA1 (gene 5562) (UniProt Q13131); experiment: NVS_ENZ_hAMPKa1: NovaScreen (NVS) Enzymatic Assay for human AMP-activated Protein Kinase, alpha 1 (AMPKa1) (AID 2283130)
human AMP-activated Protein Kinase, alpha 1 (AMPKa1), PRKAA1 (gene 5562), sequence (Q13131 whole entry, looked up): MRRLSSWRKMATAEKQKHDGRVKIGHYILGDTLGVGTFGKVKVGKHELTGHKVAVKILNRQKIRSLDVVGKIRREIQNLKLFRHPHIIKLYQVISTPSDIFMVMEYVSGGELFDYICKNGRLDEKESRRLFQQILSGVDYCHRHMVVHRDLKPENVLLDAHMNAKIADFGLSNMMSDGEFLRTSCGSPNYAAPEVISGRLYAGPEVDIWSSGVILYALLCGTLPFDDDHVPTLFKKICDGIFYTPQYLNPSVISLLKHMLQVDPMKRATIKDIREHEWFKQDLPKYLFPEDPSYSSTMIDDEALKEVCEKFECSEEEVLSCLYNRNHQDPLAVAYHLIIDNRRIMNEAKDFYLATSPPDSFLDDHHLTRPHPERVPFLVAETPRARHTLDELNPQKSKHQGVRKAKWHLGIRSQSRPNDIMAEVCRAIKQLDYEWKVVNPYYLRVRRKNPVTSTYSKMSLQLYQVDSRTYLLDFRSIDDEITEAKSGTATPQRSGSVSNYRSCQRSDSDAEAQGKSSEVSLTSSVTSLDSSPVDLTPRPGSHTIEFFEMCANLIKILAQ
Method in brief: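 Recombinant human AMPKα1 activity was measured cell-free by fluorescent substrate conversion with electrophoretic mobility-shift separation, 1 h after dosing. Duplicate single-point screening was at 25 uM; actives (≥30% inhibition) were retested in concentration-response up to 50 uM.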

Measured: outcome

O=[N+]([O-])c1ccccc1Cl
not listed: [6]
inactive: all other assays above

CCCCCCCC(=O)O
inactive: [6]
